We go through 30 sequences from PubChem BioAssay AID1347426 (Functional Genomics Laboratory (NCATS/FGL), 2020).

The whole screen tested about 31,000 sequences, of which about 1,400 (4.5%) were called active.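 The calls were made as follows: active = median seed-adjusted z-score above 1 or below -1; inactive = the rest.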 The entries come from a sample that favours actives as a whole.

This experiment is described as follows: Novel Modifiers of Survival Motor Neuron (SMN) Protein: Gene Identification via Genome-wide siRNA Screen. As to conditions: HEK293T SMN2-luciferase reporter, siRNA knockdown, 72 h; actives lie on both sides. From the text:
Spinal muscular atrophy (SMA) is the most common neuromuscular autosomal recessive disorder and one of the leading genetic causes of infant death. SMA results from mutations inducing loss of function or deletion in the survival of motor neuron-1 gene (SMN1), leading to deficiency of the survival motor neuron (SMN) protein. Although a second nearly identical gene, SMN2, is retained in humans, its expression primarily produces an aberrantly spliced isoform that is largely unstable and quickly degraded. We performed a genome-wide RNAi screen using a cell-based reporter assay to identify genes and pathways that modulate SMN protein stability. The screen identified over 200 genes that led to the greatest increase or decrease in luciferase expression.
Using HEK293T cells stably expressing a luciferase reporter that combines the promoter and splicing based cassettes in tandem with the major portion of the native SMN2 cDNA with luciferase, we performed a genome-wide RNAi screen to identify modulators of SMN protein levels. Luciferase is expressed when full-length SMN protein is generated with luminescence signal proportional to SMN protein levels. Our luciferase-based reporter assay was used to screen Ambion Silencer Select Human Druggable Genome siRNA library (10418 genes, 3 unique siRNAs per gene) using lipid-based reverse transfection.
Briefly, 1 pmol of each siRNA was spotted to a well of a 384-well plate (Corning, Corning, NY) and 20 microL of serum-free DMEM containing […] of Lipofectamine RNAiMax (Life Technologies, Carlsbad, CA) was then added to each well. Transfected cells were maintained at 37 degrees C in 5% CO2 for 72 hours, 20 microL of ONE-Glo Reagent (Promega) was added to wells for luciferase quantification. Raw luminescence reads were normalized to Ambion(R) Silencer(R) Negative Control #2 siRNA, then log10 transformed. A robust statistical measure of median absolute deviation (MAD) to standardize siRNA activities from each screen. Common Seed Analysis was used to help prioritize clean hits as opposed to those appearing to arise from seed based off-target effects. Candidate modulators were defined as the genes having a MAD score greater than 1.0 or less than -1.0.
(In a reporter assay the amount or activity of a reporter protein is the signal.)
For the sequence GAAUUGGAGAGGCAACAAATT against LMO7, the median seed-adjusted z-score is 0.417 (inactive).

For GAAGGAAGAUGGUAAGGGATT against IL6ST, the median seed-adjusted z-score is -0.518 (inactive).

Consider GGUAGACUGUCAUCGUGAATT against RAD50, for which the median seed-adjusted z-score is 0.266 (inactive).

For GGCUUAUGGAGGACCCUAUTT against NCOR1, the median seed-adjusted z-score is 0.0767 (inactive).

For GCAGAGUCAUGACCAGGGATT against CHST6, the median seed-adjusted z-score is 0.372 (inactive).

Turning to GUCUAGAUGAUCACAAGUATT against PSMD1, the median seed-adjusted z-score was -1.61 (active).

With ACAAAAUUGCUACAUCAAATT against ECHDC1, the median seed-adjusted z-score was 0.554 (inactive).

As for GGAGUAACUGAGAUAGAAATT against AGPAT3, the median seed-adjusted z-score is 0 (inactive).

Regarding GCAACGAUGUUGCCUGGAATT against GPX1, the median seed-adjusted z-score is -0.0529 (inactive).

In the case of GCUUUUGCAUGGAUGUGCATT against ELTD1, the median seed-adjusted z-score is 0.387 (inactive).

Turning to GGAAUUACGGAGAUAUAGATT against TRRAP, the median seed-adjusted z-score was -1.25 (active).

As to GCCUUAUGUAUGCACAGAATT against HKR1, the median seed-adjusted z-score is -0.358 (inactive).

For GGAGUUGAAGGCCUACAAATT against APOE, the median seed-adjusted z-score was 0.0321 (inactive).

On to GGAGUAUAUUGAGUAUGGATT against CNOT1, for which the median seed-adjusted z-score was 1.2 (active).

Take CCCAGUCAAUCAAAGGAAATT against CD3G: the median seed-adjusted z-score is -0.0274 (inactive).

In the case of GCUACAUCCUGUUCGAGAATT against CYP27A1, the median seed-adjusted z-score was -0.391 (inactive).

With GACUAGUACUUACGGCUUUTT against RBM15, the median seed-adjusted z-score was -0.409 (inactive).

As for GCACUUGUAAGAACUGGUATT against POSTN, the median seed-adjusted z-score is -0.45 (inactive).

For CGCAUUCUCCAGUCGCACATT against KRT81, the median seed-adjusted z-score was -0.0955 (inactive).

For the sequence GCAAGACCUUUGACUACAATT against SSRP1, the median seed-adjusted z-score was -0.31 (inactive).

On to GGUAUGGAUUGAUGCCGCATT against SLC6A2, for which the median seed-adjusted z-score was 0 (inactive).

As for GUACGAGACCUGUUCCAGATT against UCK2, the median seed-adjusted z-score was -1.51 (active).

For the sequence GAAGCGCAGUCACCUGAAATT against PROC, the median seed-adjusted z-score is -0.228 (inactive).

On to GGAAACUCGUGGACUAUGATT against BIN2, for which the median seed-adjusted z-score is 0.205 (inactive).

As to CCUACUCAAUGUGAUAUAUTT against ADAMDEC1, the median seed-adjusted z-score is 0.0106 (inactive).

As to GGCAAGUUCUCCUUCGACATT against ALDH3B1, the median seed-adjusted z-score was 0.148 (inactive).

Consider GGUGAAUGCUGAUGACUCUTT against CLDN16, for which the median seed-adjusted z-score is -0.868 (inactive).

Regarding GCGAAUGAGUGGUAGAGGATT against ARHGAP21, the median seed-adjusted z-score was 0.229 (inactive).

For ACUUUGUCCGUGUGUCUUATT against SLC30A3, the median seed-adjusted z-score was -1.26 (active).

On to GAAACCAUCGGGAAGAUUUTT against VWA2, for which the median seed-adjusted z-score was 0.584 (inactive).
